From PubChem
Tgondii IFNg = blocks Toxoplasma gondii growth in the presence of IFN-gamma; Toxoplasma gondii growth in IFN-gamma-treated host cells; stronger effect = lower value; actives 3.8% (n = 69,000); activity change, negative = inhibition, % (test concentration not listed); in the data active means activity change below about -70%, passing the limit was not always enough;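 further: host cells are HeLa cells infected with Toxoplasma gondii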
* = called active by the depositor; i = inactive; ! = not active in a repeat. Shown is part of a subset that was picked to be rich in hits.

SMILES	Tgondii IFNg
C[C@H]1CN([C@@H](C)CO)C(=O)c2ccccc2-c2ccccc2CO[C@H]1CN(C)C(=O)NC1CCCCC1	14.5
Cc1cnc2c(C(=O)NCc3snnc3C(C)C)cnn2c1	-11.5
O=C1CCc2cc(NS(=O)(=O)c3ccc(C(F)(F)F)cc3)ccc2N1	-37.3
COc1cccc(OCCCn2cncc2-c2cn(C)nc2C)c1	-0.5
CC(C)(C)c1cc2nc(C(F)(F)F)cc(N3CCN(C(=O)c4ccccc4)CC3)n2n1	-85.8*
COc1ccc2cc1Oc1ccc(cc1)C[C@H]1c3c(cc4c(c3Oc3cc5c(cc3OC)CCN(C)[C@@H]5C2)OCO4)CCN1C	-4.9
COc1ccc(S(=O)(=O)N(C)C[C@@H]2Oc3ccc(NC(=O)Nc4ccc(C(F)(F)F)cc4)cc3C(=O)N([C@H](C)CO)C[C@@H]2C)cc1	-37.4
O=C(C1CCOCC1)N1CCC(c2cc(Cc3ccccc3)[nH]n2)CC1	6.4
C=CCn1c(SCC(=O)OCC)nc2sc3c(c2c1=O)CC(C)(C)OC3	-7.3
O=C(Nc1cccc(N2CCC(NCCc3ccccc3C(F)(F)F)CC2)c1)c1ccncc1	5.1
COc1ccc(C(=O)CC(=O)O)c2c1C=CC(C)(C)O2	10.1
COc1ccc(S(=O)(=O)N2CCc3nc(-c4ccc(C)cc4)sc3C2)cc1OC	16.5
O=C(c1ccc(-c2ccsc2)nc1)N1CCCC(c2ccccc2)CC1 (centres undefined)	-9.6
CSC1SCC2C(=O)N(C)C(C(C)C)C(=O)OCC(NC(=O)c3cnc4ccccc4n3)C(=O)NC(C)C(=O)N(C)C1C(=O)N(C)C(C(C)C)C(=O)OCC(NC(=O)c1cnc3ccccc3n1)C(=O)NC(C)C(=O)N2C (centres undefined)	-76.6*
COc1ccc(S(=O)(=O)Nc2ccc3c(c2)C(=O)N([C@@H](C)CO)C[C@@H](C)[C@H](CN(C)C(=O)Nc2c(C)noc2C)OCCCC[C@@H](C)O3)cc1	79.5
c1ccc2nc3c(cc(N4CCOCC4)c4ccccc43)nc2c1	-103.7*
Cc1nc2sc(C(=O)c3ccc(Br)cc3)c(N)c2c(C)c1C	-95.3*
COC(=O)c1ccc(Cl)cc1NC(=O)N1CCC2(CC1)Nc1cc(F)ccc1-n1cccc12	i
COc1ccc2[nH]c(C)c(C(=O)NCc3cc(Cl)c4c(c3)OCCCO4)c2c1	-84.9*
COc1ccc(CN2CCCN(Cc3ccc(OC)cc3)C2c2cccc(Cl)c2)cc1	-31.4
CCCCNC(=O)N1CCC2(CC1)C(=O)N(c1ccc(C)nc1)CCN2Cc1ccccc1	-14.4
Cc1cc(C(F)(F)F)nc(CCNC(C)Cn2ccnc2)n1 (centres undefined)	-2.6
Cc1cnc(N2CCC3(CC2)CCN(c2cnn(C)c2)C3=O)nc1	-0.4
COc1ccc(CN2CCc3nc(SCc4nc(-c5ccccc5)oc4C)[nH]c(=O)c3C2)cc1	-14.6
CN(Cc1ccc(-c2ccn[nH]2)s1)Cc1cccc2ncccc12	-47.0
SMILES	Tgondii IFNg
CN(C)Cc1cnc2n1CCN(C(=O)Cc1ccsc1)CC2	-2.9
O=S(=O)(c1ccc(F)cc1)N1CCn2nnc(COc3cccnc3)c2C1	-6.5
COc1ccc(CN2C[C@@H]3CC[C@@](O)(c4ncccc4C)[C@@H]3C2)cc1	-51.4
COc1cccc(Nc2nc(-c3nnc(-c4ccccc4)o3)nc3ccccc23)c1	53.6
Cc1oc(-c2ccc(NC(=O)c3cccc(Br)c3)cc2)nc1Cn1cccn1	-41.3
O=C(c1ccccc1)N1CCO[C@@H]2[C@H]1CC[C@H]2OCC1CCOCC1	-44.0
Cc1cccc(NC(=O)Cn2c(=O)ccc3cc(S(=O)(=O)N4CCCC4)ccc32)c1	-53.1
Nc1ncnc2nc[nH]c12	6.3
Cc1cccc(-n2ncc3c(NC(C)(C)C)ncnc32)c1	76.0
COc1ccc(-c2nnc(-c3nc(NCc4ccccc4C)c4ccccc4n3)o2)cc1	32.0
CS(=O)(=O)c1cccc(CNc2nc(Nc3ccc4c(c3)CCC(=O)N4)ncc2C(F)(F)F)c1	-68.1
CCOc1cccc(C2c3[nH]c4ccccc4c3CCN2C(=O)c2cccc(F)c2)c1 (centres undefined)	-123.3*
Cc1ccc(CNS(=O)(=O)c2cc3c4c(c2)CCN4C(=O)CC3)o1	-3.3
COCCN(C)C(=O)c1ncn2c(C3CCN(C(C)=O)CC3)ccnc12	-39.7
CCc1c(C)c2ccc(OCC(=O)OC(C)C)c(C)c2oc1=O	37.4
COc1ccc(CNC(=O)c2nnn(Cc3nc(-c4ccc(C)cc4)oc3C)c2C)c(OC)c1	-98.5*
O=C1NC(Cc2ccc(F)cc2)(C2CCNCC2)C(=O)N1Cc1cncs1 (centres undefined)	3.6
COc1cccc(S(=O)(=O)N(C)C[C@@H]2OCc3ccccc3-c3c(n(C)c4ccccc34)C(=O)N([C@@H](C)CO)C[C@@H]2C)c1	-43.4
CC1(C)C2CC[C@]3(C)[C@H](C(=O)C=C4[C@@H]5C[C@@](C)(C(=O)O)CC[C@]5(C)CC[C@]43C)[C@@]2(C)CC[C@@H]1OC(=O)CCC(=O)O (some centres undefined)	18.3
COCC(=O)N1C[C@@H](C(=O)N2CCCO2)C[C@@H]2OCC[C@@H]21	4.5
CN(C)c1ncnc2c1CCN(C(=O)c1cn[nH]c1-c1cccc(F)c1)C2	-23.6
Cc1nc(-c2cccc(F)c2)sc1CCNS(=O)(=O)c1ccc(F)cc1	17.0
CC(C)CN1CCN(C(=O)NCCc2ccc(F)cc2)C(C)C1=O (centres undefined)	4.1
c1ccc(Cn2cc(Cn3ccnc3-c3ccncc3)cn2)cc1	3.6
O=C(CN1C(=O)CCc2cc(Br)ccc21)NC1CCCc2ccccc21 (centres undefined)	-94.1*
SMILES	Tgondii IFNg
CCn1c(SCc2nnc(-c3ccc(OC)c(OC)c3)o2)nc2ccccc2c1=O	4.7
O=C(CCC1N=C2c3ccccc3N=C(SCc3cccc(F)c3)N2C1=O)NCc1ccccc1 (centres undefined)	6.0
O=S(=O)(N1CCCC1)N1CCCCC1CCc1ccccc1 (centres undefined)	-5.8
Cc1nc2ccccn2c1-c1csc(NC(=O)c2ccc(Br)cc2)n1	-78.0*
CCC(=O)Nc1cccc(OCC(=O)NCC2COc3ccccc3O2)c1 (centres undefined)	9.6
O=S(=O)(Cc1ccccc1)N1CCC2(CCN(Cc3ccc(Cl)cc3)C2)C1 (centres undefined)	-4.9
O=C(Cn1ncc2c(N3CCCCCC3)ncnc21)Nc1ccccc1	35.2
O=C(NCCc1cccs1)[C@H]1CO[C@@H]2CCNC[C@@H]2C1	2.5
Cc1cc(=O)oc2cc(CN(C)C(C)c3ccccn3)ccc12 (centres undefined)	-7.3
CC(=O)N1CCc2cc(NC(=O)C3=NN(C4CCS(=O)(=O)C4)C(=O)CC3)ccc21 (centres undefined)	-1.6
OC[C@H]1O[C@@H](n2cnc3c(NCc4ccco4)ncnc32)[C@H](O)[C@@H]1O	-82.9*
Cc1ccc(NC(=O)c2c(O)c3cccnc3[nH]c2=O)cc1	58.7
C=CC(=O)Nc1cccc(Sc2nc(Nc3ccc(N4CCN(C)CC4)cc3)ncc2Cl)c1	-81.6*
Cc1ccc(C(=O)Nc2ccc(CN3CCN(C)CC3)c(C(F)(F)F)c2)cc1C#Cc1cnc2cccnn12	-78.6*
COc1ccc(NC(=O)c2nnn(Cc3nc(-c4ccccc4)oc3C)c2C)c(OC)c1	86.3
O=C(Cn1ncc2c(N3CCN(c4ccccc4)CC3)ncnc21)Nc1ccccc1C(F)(F)F	-33.4
COC(=O)c1c(NC(=O)C(C)C)sc2c1C(C(=O)OC)CC2 (centres undefined)	-94.2*
COc1ccc(CCCNC(=O)c2ccc(N3CC(O)C3)nc2)cc1	-0.9
CC(Oc1cccc(C(F)(F)F)c1)C(=O)NCCc1nc(C(C)(C)C)cs1 (centres undefined)	11.8
CC(C)(C)c1nnc(NC(=O)C2CC(=O)N(CCc3c[nH]c4ccc(F)cc34)C2)s1 (centres undefined)	73.7
COc1cccc(-c2nc(Cc3nc(-c4ccccc4)oc3C)no2)c1	53.3
O=C(CN1CCCC1c1ccccn1)N1CCOc2ccccc21 (centres undefined)	24.7
Cc1ccc(SC(=O)c2cc(C)n(-c3c(Cl)cc(Cl)cc3Cl)n2)cc1	-100.0*
Cc1cc(C(=O)N2CCCC3(C2)Nc2ccccc2NC3=NC(C)(C)C)nn1C (centres undefined)	-17.7
CC(C)CN1C(=O)N(C)C2(CCN(CC(C)Cc3ccc4c(c3)OCO4)CC2)C1=O (centres undefined)	-2.2
